# Bioassay records: PubChem BioAssay, National Center for Advancing Translational Sciences (NCATS)
# Six1-Eya2 blk = blocks human Six1 binding to Eya2. Q15475+O00167. AlphaScreen GST-Six1/His-Eya2 binding, biochemical; hits give low values. activity change, % (no concentration beside the values). hit rate 0.56% among 360,000. AID 651725; in the data active = activity change below about -65%; inconclusive = mostly about -30% to -63%
#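 Homogeneous AlphaScreen proximity assay pairing GST-Six1 with His-tagged Eya2 (added as 5X mix: 250 nM and 500 nM) in 50 mM Tris pH 8.0, 300 mM NaCl, 1 mM TCEP. Glutathione donor and nickel acceptor beads; 1 h, 37 °C, dark.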
# RORgamma inh = inhibitors of mouse ROR gamma transcriptional activity; Drosophila S2 Gal4-RORgamma UAS-luciferase reporter, 20 h; hit rate 5.4% among 310,000; Potency, µM (series often up to 53.6 µM), for the others: at the top dose activity change, negative = inhibition, hits mostly inhibitors; also: potency is read from the fitted curve at half-maximal effect; nearly all actives have a fitted effect of over 60% in size
# Target sequence (P51450 whole entry, looked up, the tested form may be a part): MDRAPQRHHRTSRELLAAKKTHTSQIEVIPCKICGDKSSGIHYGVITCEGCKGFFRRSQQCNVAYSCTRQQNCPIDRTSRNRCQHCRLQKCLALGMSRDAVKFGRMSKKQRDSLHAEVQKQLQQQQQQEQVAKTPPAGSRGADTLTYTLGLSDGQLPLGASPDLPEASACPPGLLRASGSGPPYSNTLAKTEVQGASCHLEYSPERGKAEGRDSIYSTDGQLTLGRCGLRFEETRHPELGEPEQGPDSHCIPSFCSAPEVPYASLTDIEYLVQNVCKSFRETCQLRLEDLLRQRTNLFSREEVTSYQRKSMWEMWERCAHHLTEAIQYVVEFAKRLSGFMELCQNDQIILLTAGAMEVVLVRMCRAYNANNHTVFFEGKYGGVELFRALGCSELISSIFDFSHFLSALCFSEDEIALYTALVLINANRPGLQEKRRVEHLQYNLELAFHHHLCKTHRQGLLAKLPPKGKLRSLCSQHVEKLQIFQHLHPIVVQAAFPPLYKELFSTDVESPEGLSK
#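 A Gal4/UAS one-hybrid system in insect cells: metallothionein-promoter Gal4–ROR gamma fusion plus Photinus luciferase reporter. Copper sulfate 700 uM final, 20 hr ambient incubation, luminescent detection after 10 min with reagent.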
# PKM2 activator = increases activity of human pyruvate kinase M2; purified PKM2, Kinase-Glo ATP luminescence, activation; response scale: 0% is enzyme alone, no compound; P14618; Potency, µM (titrated, usually from 57.5 µM), for the others: at the highest dose activation, most hits filed as activators; hit rate 0.34% among 260,000; also: potency is read from the fitted curve at half-maximal effect; nearly all actives have a fitted effect of over 55% in size
#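 hPK-M2, >95% pure; 0.1 mM ADP / 0.5 mM PEP final; imidazole pH7.2 buffer w/ 7 mM MgCl2, 50 mM KCl; 1 h RT; Kinase-Glo lum. Intermediate enzyme activity for dual inhibitor/activator qHTS.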
# Gal4-VP16 FLuc = Gal4-VP16 reporter inhibition counter-screen. Drosophila S2 Gal4-VP16 UAS-luciferase, luminescence, 20 h. Potency, µM (titrated, usually from 53.6 µM), without a hit: at the highest dose activity, negative = inhibition, most hits filed as inhibitors. hit rate 3.5% among 310,000;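 also: Gal4-VP16 expression switched on by copper sulfate through the metallothionein promoter; potency is read from the fitted curve at half-maximal effect; nearly all actives have a fitted effect of over 50% in size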
# CtBP-E1A inh = CtBP/E1A binding inhibition; AlphaScreen GST-E1A/His-CtBP binding, 1536-well; hits give low values; activity change, % (test concentration not listed); hit rate 0.49% among 340,000; AID 651724; in the data active = activity change below about -65%; inconclusive = mostly about -30% to -63%
#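 Steps: dispense buffer (Tris pH 8.0, NaCl 300 mM, TCEP 1 mM, BSA, Tween 20); add 5X protein mix (GST-E1A, His-CtBP, 125 nM each); pin 23 nL compound; 2 h at 37 °C, dark; add 5X beads (50 ug/mL); 1 h; read.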
# Starred values were filed as active, the others as inactive; ? = inconclusive; / = no result shown; [ ] = dose if it differs, or a comment. This is a sample that favours compounds with a hit; in the whole collection about 5.6% have one here. Unless noted, calls follow the shape of the dose curve; as a rule, active = well fitted curve in the direction sought with a large enough effect; inconclusive = small, poorly fitted or top-dose-only effect, or another doubt; inactive = no such curve, though single readings can be large; an effect the other way counts as inactive or inconclusive. % is scaled to controls: 0 for no effect and ±100 for the full control effect.
SMILES,Six1-Eya2 blk,RORgamma inh,PKM2 activator,Gal4-VP16 FLuc,CtBP-E1A inh
CCOc1ccccc1C(=O)Nc1ccc(-n2nncc2C(C)(C)C)cc1,0,-25%,3%,-11%,3
O=C(c1cc(-c2ccc3c(c2)OCO3)on1)N1CCN(c2ccccc2)CC1,-15,30%,-3%,1%,-15
Cc1cc(-c2n[nH]c(=S)n2/N=C/C(Cl)=C/c2ccccc2)n[nH]1,-13,8.9µM*,0%,?,6
Cc1ccc(C(NC(=O)N2CCCCC2)=C(Cl)Cl)cc1F,11,11µM*,-7%,7.1µM*,16
S=C(NC1CC1)NC1CCCc2ccccc21 (stereo not drawn),?,2.2µM*,-2%,?,/
CCNC(=S)N/N=C(\C)c1cccc(C(F)(F)F)c1,-11,1.3µM*,2%,4.5µM*,-28
Cc1ccccc1C(=O)Nc1ccc(N2CCCC2)cc1,-23,1%,1%,-1%,-6
CCCC(/C=C/c1ccc(OC(C)=O)cc1)=C1/c2ccccc2C(=O)N1c1ccccc1,40,/,/,/,/
COc1cc(CNCCCN2CCOCC2)cc(Cl)c1OCC(=O)NC(C)(C)C,7,-3%,/,-11%,0
C/C(=N\NC(N)=S)c1ccccc1,-3,14%,7%,15%,-4
O=C(NC(c1ccccc1)c1cc(Cl)c2cccnc2c1O)c1cccnc1 (stereo not drawn),/,0.63µM*,4%,0.79µM*,/
COc1cc([N+](=O)[O-])ccc1-c1ccc(/C=N\n2cnnc2)o1,-1,-5%,-3%[11.5 µM],-11%,/
CCN(CC)c1ccc(/C=N/NC(=O)c2ccc(O)cc2)cc1,/,1.1µM*,0%,2.5µM*,/
Cc1[nH]c2ccccc2c1/C=N/Nc1nc(Nc2ccc(F)cc2)nc(N2CCOCC2)n1,16,2.5µM*,?,5.6µM*,0
O=C(NC1CCN(C(=S)NCCc2ccccc2)CC1)C1CC1,-8,10µM*,2%,?,/
Cc1ccc2nc(N3CCN(c4ccccc4F)CC3)c(C=O)c(=O)n2c1,1,15%,-2%,-5%,-5
O=C(NCc1cccs1)C1CCN(S(=O)(=O)c2cccs2)CC1,4,22%,16µM*,1%,11
CC(=O)Nc1sc(N/N=C/c2ccc(N(C)C)cc2)nc1-c1ccc(C)cc1,-4,3%,26%,5%,/
CC(C)NC(=S)N/N=C1\CCCCc2ccccc21,-21,0.79µM*,-5%,2µM*,/
Cc1ccc2c(c1)c(N=O)c(O)n2Cc1ccc(Cl)cc1,-1,?,-4%,?,1
COCCNC(=O)C(NC(=O)C1CCC(C)CC1)C(C)C (stereo not drawn),7,4%,-1%,-13%,/
O=C(N/N=C/c1ccc(Br)s1)c1cccc([N+](=O)[O-])c1,-16,0.45µM*,2%,1µM*,21
Cc1ccc(C(=O)O)cc1NC(=O)CCc1c(C)noc1C,3,/,/,/,-21
O=C(N/N=C/c1sc(=O)n(Cc2ccc(Br)cc2)c1Cl)c1ccco1,-7,11µM*,/,?,-13
O=C(COc1cccc2ccccc12)NNC(=O)Nc1ccccc1,1,5%,2%,1%,15
SMILES,Six1-Eya2 blk,RORgamma inh,PKM2 activator,Gal4-VP16 FLuc,CtBP-E1A inh
Cn1c(/C=N/Nc2nc3ccccc3[nH]2)nc2ccccc21,-14,4.5µM*,-1%,13µM*,0
CC1C(=O)N(S(=O)(=O)c2ccc([N+](=O)[O-])cc2)[C@H]1c1ccc2ccccc2c1 (stereo partly drawn),/,1%,/,-9%,/
Cc1cc(=O)[nH]c(N/N=C/c2ccc(-c3ccc([N+](=O)[O-])cc3)o2)n1,-71*,16%,-2%,-16%,-74*
COc1ccc(-c2cc(C3C4C=CCCC4(C)C(=O)N3Cc3ccccc3)ccc2F)cc1 (stereo not drawn),/,10%,/,-2%,/
COc1cc2cc(-c3ccc(O)cc3O)nc(C)c2cc1OC,?,-34%,/,3%,-86*
O=C(N/N=C/c1cccs1)c1ccc(-n2cccc2)cc1,-7,6.3µM*,0%,11µM*,-4
COc1ccc(C(C(=O)NC2CCCCC2)N(C(=O)CCl)c2cccc(Cl)c2)cc1 (stereo not drawn),14,-30%[10 µM],4%,?,0
COc1cccc(/C=N/Nc2nc3ccccc3n3cnnc23)c1,?,20%,9%,-6%,?
Cc1sc2ncnc(SCC(=O)NC(=O)c3cccn3C)c2c1C,1,4.5µM*,5%,-7%,0
CC(C)n1nc(C(=O)NNC(=O)c2ccncc2)c2ccccc2c1=O,4,/,/,/,-3
Cc1cc(C)c(S(=O)(=O)N2CCOC2CNC(=O)C(=O)NCCN(C)C)c(C)c1 (stereo not drawn),3,9%,0%,-23%,9
Cn1ccc(-c2ccccc2)n1,8,-4%,0%,-4%,-4
CCOC(CNC(=O)Cn1nc(C)c2ccccc21)OCC,3,1%,-12%,-5%,2
CCOc1ccc(NC(=S)NC(=O)/C=C/c2ccc(C)cc2)c([N+](=O)[O-])c1,-7,37%,-4%,-17%,-20
O=C(CCc1ccccc1)NC(=S)Nc1ccc(S(=O)(=O)N2CCOCC2)cc1,-3,22µM*,0%,-20%,-17
CCC(=NCc1ccccc1)c1c(C(F)(F)F)[nH]n(-c2nc3ccccc3s2)c1=O,2,8.9µM*,6%,-17%,-1
CCOc1ccccc1NC(=O)/C=C/C(N)=O,6,4.5µM*,22%,5.6µM*,6
Cn1c(=O)c2cc(NC(=S)NCc3ccccc3F)ccc2n1C,-9,/,/,/,3
Cc1cccc(C(=O)NC(C(=O)Nc2nc(-c3ccccn3)cs2)C(C)C)c1 (stereo not drawn),?,7.9µM*,-2%,?,/
Cc1ccc(C2CC2c2n[nH]c(=S)n2-c2ccc(C)cc2)cc1 (stereo not drawn),-5,3.2µM*,1%,5.6µM*,-4
CCOC(=O)N1CCN(S(=O)(=O)c2ccc(C(=O)Nc3nnc(CSC)o3)cc2)CC1,?,13µM*,-1%,?,-10
COc1cccc(NC(=O)CN(C)C(=O)CCC(=O)c2cc(C)sc2C)c1,1,/,/,/,-77*
CC(=O)c1ccc(-c2cccc(-c3nc4ccccn4c3NC3CCCCC3)c2)cc1,-22,/,/,/,/
CC(=O)N/N=C/c1cc(C)n(-c2ccc(Br)cc2)c1C,-19,5%,4%,-1%,4
COC(=O)c1ccc(-c2noc(CN3CCCCC3c3nccn3C)n2)cc1 (stereo not drawn),2,13µM*,8%,-12%,-17
Cc1cc(C(=O)N/N=C/c2ccc([N+](=O)[O-])cc2)c2ccccc2n1,-2,?,6%,-2%,-12
